The nature of test [1]: Cytometric Cell-Based qHTS for Inhibitors of the mTORC1 Signaling Pathway in MEF (Tsc2-/-, p53-/-) Cells (AID 2660).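 Also: percent of cells above a phospho-rpS6 to PI ratio cutoff in each well; series mostly up to about 38 µM.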 The procedure, abridged:
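Tsc2-/-, p53-/- MEFs (empty vector) exposed to compound 24 h at 37 C, fixed, stained with Alexa-488 anti-phospho-rpS6 Ser235/236 and propidium iodide. Acumen laser scanning; phospho-S6/PI ratio thresholded against 7.5 nM rapamycin, reported as % positive cells.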

Test [2] can be described thus: High Content Imaging Cell-Based qHTS for Inhibitors of the mTORC1 Signaling Pathway in MEF (Tsc2-/-, p53-/-) Cells (AID 2666).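 Also: percent of cells scored positive for phospho-rpS6 Ser235/236 immunostaining by imaging.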 In a few lines:
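Phospho-rpS6 (Ser235/236) immunofluorescence, normalized and scored as % positive cells using rapamycin and DMSO controls, was read in empty-vector Tsc2-/-, p53-/- MEFs after 24 h compound exposure at 37 C; propidium iodide counted cells.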

In test [3] the target is Ubiquitin carboxyl-terminal hydrolase 2 (Homo sapiens) (UniProt O75604). The test can be described thus: qHTS Validation Assay for Inhibitors of Ubiquitin-specific Protease USP2a Using CHOP2 as the Reporter (AID 463106). In a few lines:
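USP2 core (10 nM final) was preincubated with compound 30 min at RT in pH 8.0 Tris/CaCl2/beta-ME/CHAPS buffer. Ub-CHOP2 and reporter substrate (25 nM final each) were then added, with fluorescence (Ex 485/Em 531) read after 60 min. Data were normalized to NEM full inhibition and fitted to concentration-response curves.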

Test [4] deals with DNA polymerase III PolC-type (Bacillus subtilis (strain 168)) (UniProt P13267). As to the kind of experiment: qHTS Validation Assay for the Inhibitors of DNA Replication in Gram-Positive Bacteria (AID 485295).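 Also: reconstituted holoenzyme with PolC plus beta clamp SSB and primase; PicoGreen fluorescence of double-stranded DNA made on primed circular M13 template; series mostly up to about 57 µM.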 In a few lines:
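Primed replication of single-stranded M13Gori by a four-protein B. subtilis holoenzyme is measured at room temperature. Double-stranded product is quantified by PicoGreen fluorescence after an EDTA stop; inhibition is scaled between DMSO and EDTA controls.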

Test [5] concerns the target Tumor susceptibility gene 101 protein (Homo sapiens) (UniProt Q99816). The test can be described thus: qHTS Validation Assay for Iinhibitors of HIV-1 Budding by Blocking the Interaction of PTAP/TSG101 (AID 485342; calls by dose curve). In a few lines:
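Fluorescence anisotropy measured PTAP-Tsg101 interaction. Final concentrations were 10 uM protein domain and 50 nM labeled peptide, equilibrated 20 min at room temperature.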

Test [6] can be described thus: qHTS Validation Assay to Find Inhibitors of Chronic Active B-Cell Receptor Signaling (AID 485345; active = well fitted curve in the direction sought with a large enough effect in the main read-out, with a control signal flat, not every such curve was filed as active). In a few lines:
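TMD8 ABC-DLBCL cells stably carrying doxycycline-inducible IkappaBalpha–green luciferase fusion plus unfused red luciferase; compounds 46 uM to 3 nM, 4 h at 37C with doxycycline. Corrected green/red luminescence ratio normalized to 10 uM MG-132 and basal cell wells; curves fitted.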

The target of test [7] is Beta-2 adrenergic receptor (Homo sapiens) (UniProt P07550). As to the kind of experiment: qHTS validation assay of beta-arrestin-biased ligands of beta2-adrenergic receptor (AID 485366). In a few lines: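 Tango cells expressing recombinant beta2-AR and beta-arrestin with tTA-driven luciferase, in DMEM with 1% FBS. Compounds were titrated up to 46 microM for 18 hr at 37 degrees C. Luminescence was read 15 min after substrate; curves were fitted and class-assigned.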

A short description of test [8]: Quantitative high throughput screen for delayed death inhibitors of the malarial parasite plastid, 96 hour incubation (AID 488745). Also: nearly all actives have a fitted effect of over 70% in size. Also: potency is read from the fitted curve at half-maximal effect. In a few lines:
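Growth of reporter-bearing P. falciparum in red cells is measured after 96 h with compound, covering two erythrocytic cycles. Luminescence from the integrated luciferase serves as the growth signal.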

Test [9] in a line: Quantitative high throughput screen for delayed death inhibitors of the malarial parasite plastid, 48 hour incubation (AID 488752). Also: nearly all actives have a fitted effect of over 65% in size. Also: potency is read from the fitted curve at half-maximal effect. In a few lines: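 One parasite generation (48 h, 37 C, 5% CO2) of luciferase-reporter P. falciparum in erythrocytes is run with test compound; decreased luminescence indicates inhibited growth.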
The target of test [10] is Thioredoxin reductase 1, cytoplasmic (Rattus norvegicus) (UniProt O89049). As to the kind of experiment: qHTS Assay for Substrates of Mammalian Selenoprotein Thioredoxin Reductase 1 (TrxR1) (AID 488772).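 Also: NADPH fluorescence in the first read after selenite addition and not the 8 min delta; series mostly up to about 57 µM; a drop in NADPH fluorescence below the no-compound background marks a TrxR1 substrate.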 The procedure, abridged: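 Quantitative HTS in Tris-HCl buffer at pH 7.5 with EDTA and Tween-20, using rat TrxR1, 400 uM NADPH and 400 uM selenite (final). A fall in initial NADPH fluorescence relative to background marked substrate behaviour.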

Test [11] shares this target. As to the kind of experiment: qHTS Assay for Inhibitors of Mammalian Selenoprotein Thioredoxin Reductase 1 (TrxR1) (AID 488773). Also: nearly all actives have a fitted effect of over 40% in size. Also: potency is read from the fitted curve at half-maximal effect. Conditions: Potency: inhibition. The procedure, abridged: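 Steps: enzyme (90 nM) plus NADPH (400 uM final), 5 min at ~22 deg C; compound added, 15 min; selenite (400 uM final) added; fluorescence followed for 8 min. Concentration-response curves derived from the normalized delta values.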

The target in test [12] is Flap endonuclease 1 (Homo sapiens) (UniProt P39748). The test can be described thus: qHTS Validation Assay for the Inhibitors of Human Flap endonuclease 1 (FEN1) (AID 488816). In a few lines:
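Human FEN1 (10 nM) preincubated 15 min at room temperature with compounds, then flap DNA substrate added at 50 nM final. Fluorescence read at 0 and 15 min; concentration-response fitted with four-parameter Hill equation.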

Test [13] has as its target M-phase phosphoprotein 8 (Homo sapiens) (UniProt Q99549). The test can be described thus: qHTS Validation Assay for Inhibitors for MPP8 Chromodomain Interactions with Methylated Histone Tails (AID 488949). Also: nearly all actives have a fitted effect of over 55% in size. Also: potency is read from the fitted curve at half-maximal effect. In a few lines: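 Disruption of the preformed MPP8–trimethyl-H3K9 peptide complex (both 50 nM, 30 min, RT) is measured after 30 min compound exposure, using AlphaScreen proximity beads; aurintricarboxylic acid titration serves as plate control.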

Test [14] concerns the target Chromobox protein homolog 1 (Homo sapiens) (UniProt P83916). As to the kind of experiment: qHTS Validation Assay for Inhibitors of HP1-beta Chromodomain Interactions with Methylated Histone Tails (AID 488953). Also: nearly all actives have a fitted effect of over 50% in size. Also: potency is read from the fitted curve at half-maximal effect. In a few lines:
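Measured as loss of AlphaScreen luminescence from streptavidin donor and nickel acceptor beads (10 ug/mL final) bridging HP1-beta and biotin-H3(1-18)K9me3, each 50 nM. Compounds met the preassembled complex for 30 min at RT.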

Test [15] addresses Methanococcus maripaludis chaperonin (MmCpn) (UniProt Q6LX38). As to the kind of experiment: High-Throughput Screening for Modulators of Cytosolic Chaperonin Activity: MmCpn Primary Screen (AID 488978).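 Also: 50 nM MmCpn enzyme hydrolysing 30 µM ATP at 37 °C.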 In a few lines:
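Measures ATPase turnover of the M. maripaludis chaperonin (50 nM final) against 30 uM ATP over 10 min at 37C, with compound added 5 min beforehand at room temperature. ADP is quantified by HTRF immunodetection.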

A short description of test [16]: Cytometry Cell-Based qHTS for Inhibitors of the mTORC1 Signaling Pathway in MEF cells (AID 2668).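 Also: Tsc2-/- p53-/- mouse embryonic fibroblasts stably re-expressing wild-type Tsc2; percent cells positive for phospho-rpS6 Ser235/236 relative to propidium iodide stain; series mostly up to about 38 µM.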 In a few lines: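 Pathway inhibition in WT Tsc2-rescued Tsc2-/-, p53-/- MEFs is measured as the Alexa-488 phospho-rpS6 to propidium iodide intensity ratio after 24 hrs of compound at 37 degree Celsius. PI-stained cell number gives viability.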
A short description of test [17]: Validation screen for small molecules that induce DNA re-replication in MCF 10A normal breast cells (AID 463097). Also: nearly all actives have a fitted effect of over 60% in size. Also: potency is read from the fitted curve at half-maximal effect. The procedure, abridged:
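DNA re-replication was detected as a rise in nuclei with elevated Hoechst fluorescence after a 48 hr compound exposure of MCF 10A cells at 37 C.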

For test [18], the target named is ATP-dependent 6-phosphofructokinase (Trypanosoma brucei brucei) (UniProt O15648). The test can be described thus: qHTS Validation Assay to Find Inhibitors of T. brucei phosphofructokinase (AID 485368). In a few lines:
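Activity was read as ADP production by luminescence (ADP-Glo) after 45 min at room temperature. The enzyme was 1.25nM PFK in 0.1M TEA pH 8.0 with 0.5 mM F6P, 0.1mM ATP and 5 mM MgCl2. Compounds were titrated up to 57 uM and % activity normalized to no-enzyme and full-enzyme controls.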

Structures are written as SMILES. Results filed as inconclusive are left out. Active and inactive are the calls of the source. Unless noted, calls follow the shape of the dose curve; as a rule, active = well fitted curve in the direction sought with a large enough effect; inconclusive = small, poorly fitted or top-dose-only effect, or another doubt; inactive = no such curve, though single readings can be large; an effect the other way counts as inactive or inconclusive.

Chain of ATP-dependent 6-phosphofructokinase (Trypanosoma brucei brucei) (O15648 whole entry, looked up): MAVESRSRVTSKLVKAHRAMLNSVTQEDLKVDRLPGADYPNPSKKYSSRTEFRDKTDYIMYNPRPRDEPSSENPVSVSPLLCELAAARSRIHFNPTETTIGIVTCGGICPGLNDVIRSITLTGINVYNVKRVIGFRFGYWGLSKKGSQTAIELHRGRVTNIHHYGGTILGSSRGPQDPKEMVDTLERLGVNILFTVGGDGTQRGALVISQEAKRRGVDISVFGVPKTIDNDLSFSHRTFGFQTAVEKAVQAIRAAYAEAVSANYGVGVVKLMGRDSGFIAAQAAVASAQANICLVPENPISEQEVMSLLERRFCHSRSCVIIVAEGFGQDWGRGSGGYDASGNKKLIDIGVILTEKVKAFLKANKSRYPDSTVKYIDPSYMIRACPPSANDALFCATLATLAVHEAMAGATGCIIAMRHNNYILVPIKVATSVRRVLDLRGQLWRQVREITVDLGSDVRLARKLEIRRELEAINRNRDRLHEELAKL
Chain of Ubiquitin carboxyl-terminal hydrolase 2 (Homo sapiens) (O75604 whole entry, looked up): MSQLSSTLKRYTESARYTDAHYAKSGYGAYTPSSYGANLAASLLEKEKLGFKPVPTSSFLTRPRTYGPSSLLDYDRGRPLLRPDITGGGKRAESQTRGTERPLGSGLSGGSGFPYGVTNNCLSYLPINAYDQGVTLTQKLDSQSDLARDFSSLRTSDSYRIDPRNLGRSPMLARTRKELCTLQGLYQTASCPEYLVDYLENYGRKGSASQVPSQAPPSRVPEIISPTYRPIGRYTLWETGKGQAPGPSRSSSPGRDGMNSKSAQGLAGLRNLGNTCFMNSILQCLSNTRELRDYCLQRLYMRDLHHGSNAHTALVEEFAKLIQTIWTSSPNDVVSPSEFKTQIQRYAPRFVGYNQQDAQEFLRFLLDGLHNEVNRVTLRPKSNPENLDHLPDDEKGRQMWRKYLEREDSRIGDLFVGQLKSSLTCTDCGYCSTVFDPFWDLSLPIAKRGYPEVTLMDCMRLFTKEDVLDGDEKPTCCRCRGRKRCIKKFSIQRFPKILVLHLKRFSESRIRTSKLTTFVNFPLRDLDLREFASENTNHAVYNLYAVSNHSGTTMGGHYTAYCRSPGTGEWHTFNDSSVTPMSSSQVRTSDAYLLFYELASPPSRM
Chain of Chromobox protein homolog 1 (Homo sapiens) (P83916 whole entry, looked up): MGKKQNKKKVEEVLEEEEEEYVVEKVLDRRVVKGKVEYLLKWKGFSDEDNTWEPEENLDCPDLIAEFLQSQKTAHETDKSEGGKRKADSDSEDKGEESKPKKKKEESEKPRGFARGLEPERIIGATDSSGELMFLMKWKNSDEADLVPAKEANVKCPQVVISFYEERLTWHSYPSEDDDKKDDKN
Chain of Beta-2 adrenergic receptor (Homo sapiens) (P07550 whole entry, looked up): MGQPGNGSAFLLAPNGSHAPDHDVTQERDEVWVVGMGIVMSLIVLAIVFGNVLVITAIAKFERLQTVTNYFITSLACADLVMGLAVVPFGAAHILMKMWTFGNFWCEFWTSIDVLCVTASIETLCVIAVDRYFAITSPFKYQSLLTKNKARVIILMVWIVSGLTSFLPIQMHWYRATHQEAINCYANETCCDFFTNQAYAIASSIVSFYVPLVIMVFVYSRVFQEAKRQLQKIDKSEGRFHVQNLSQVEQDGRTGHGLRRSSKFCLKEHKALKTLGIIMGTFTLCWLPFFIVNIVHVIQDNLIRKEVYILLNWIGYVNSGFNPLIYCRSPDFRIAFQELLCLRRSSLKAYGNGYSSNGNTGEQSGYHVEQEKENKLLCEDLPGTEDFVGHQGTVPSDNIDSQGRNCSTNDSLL
Chain of Thioredoxin reductase 1, cytoplasmic (Rattus norvegicus) (O89049 whole entry, looked up): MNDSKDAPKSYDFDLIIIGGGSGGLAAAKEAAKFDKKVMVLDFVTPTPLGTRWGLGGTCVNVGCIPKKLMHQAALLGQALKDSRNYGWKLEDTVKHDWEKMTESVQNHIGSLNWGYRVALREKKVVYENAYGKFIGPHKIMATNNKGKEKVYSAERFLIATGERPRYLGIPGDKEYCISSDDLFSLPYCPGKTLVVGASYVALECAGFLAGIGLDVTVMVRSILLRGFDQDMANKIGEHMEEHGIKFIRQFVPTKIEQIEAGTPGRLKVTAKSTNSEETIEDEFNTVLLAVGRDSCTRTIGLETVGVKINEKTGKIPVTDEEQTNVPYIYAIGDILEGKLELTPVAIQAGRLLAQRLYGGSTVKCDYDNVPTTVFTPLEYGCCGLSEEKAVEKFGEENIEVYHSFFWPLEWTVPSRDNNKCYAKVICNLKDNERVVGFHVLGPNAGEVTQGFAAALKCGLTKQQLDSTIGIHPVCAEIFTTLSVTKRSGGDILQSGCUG
Chain of Flap endonuclease 1 (Homo sapiens) (P39748 whole entry, looked up): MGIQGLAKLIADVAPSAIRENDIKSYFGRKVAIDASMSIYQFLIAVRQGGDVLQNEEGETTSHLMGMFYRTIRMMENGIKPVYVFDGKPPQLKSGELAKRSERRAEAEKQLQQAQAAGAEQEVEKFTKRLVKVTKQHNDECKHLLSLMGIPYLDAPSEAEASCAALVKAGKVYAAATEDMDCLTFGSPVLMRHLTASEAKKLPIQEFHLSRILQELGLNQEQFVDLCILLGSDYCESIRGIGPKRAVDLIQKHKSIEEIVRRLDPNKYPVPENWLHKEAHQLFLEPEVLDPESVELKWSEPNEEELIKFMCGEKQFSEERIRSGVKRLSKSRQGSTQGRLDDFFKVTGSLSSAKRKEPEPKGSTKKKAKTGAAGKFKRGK
Chain of DNA polymerase III PolC-type (Bacillus subtilis (strain 168)) (P13267 whole entry, looked up): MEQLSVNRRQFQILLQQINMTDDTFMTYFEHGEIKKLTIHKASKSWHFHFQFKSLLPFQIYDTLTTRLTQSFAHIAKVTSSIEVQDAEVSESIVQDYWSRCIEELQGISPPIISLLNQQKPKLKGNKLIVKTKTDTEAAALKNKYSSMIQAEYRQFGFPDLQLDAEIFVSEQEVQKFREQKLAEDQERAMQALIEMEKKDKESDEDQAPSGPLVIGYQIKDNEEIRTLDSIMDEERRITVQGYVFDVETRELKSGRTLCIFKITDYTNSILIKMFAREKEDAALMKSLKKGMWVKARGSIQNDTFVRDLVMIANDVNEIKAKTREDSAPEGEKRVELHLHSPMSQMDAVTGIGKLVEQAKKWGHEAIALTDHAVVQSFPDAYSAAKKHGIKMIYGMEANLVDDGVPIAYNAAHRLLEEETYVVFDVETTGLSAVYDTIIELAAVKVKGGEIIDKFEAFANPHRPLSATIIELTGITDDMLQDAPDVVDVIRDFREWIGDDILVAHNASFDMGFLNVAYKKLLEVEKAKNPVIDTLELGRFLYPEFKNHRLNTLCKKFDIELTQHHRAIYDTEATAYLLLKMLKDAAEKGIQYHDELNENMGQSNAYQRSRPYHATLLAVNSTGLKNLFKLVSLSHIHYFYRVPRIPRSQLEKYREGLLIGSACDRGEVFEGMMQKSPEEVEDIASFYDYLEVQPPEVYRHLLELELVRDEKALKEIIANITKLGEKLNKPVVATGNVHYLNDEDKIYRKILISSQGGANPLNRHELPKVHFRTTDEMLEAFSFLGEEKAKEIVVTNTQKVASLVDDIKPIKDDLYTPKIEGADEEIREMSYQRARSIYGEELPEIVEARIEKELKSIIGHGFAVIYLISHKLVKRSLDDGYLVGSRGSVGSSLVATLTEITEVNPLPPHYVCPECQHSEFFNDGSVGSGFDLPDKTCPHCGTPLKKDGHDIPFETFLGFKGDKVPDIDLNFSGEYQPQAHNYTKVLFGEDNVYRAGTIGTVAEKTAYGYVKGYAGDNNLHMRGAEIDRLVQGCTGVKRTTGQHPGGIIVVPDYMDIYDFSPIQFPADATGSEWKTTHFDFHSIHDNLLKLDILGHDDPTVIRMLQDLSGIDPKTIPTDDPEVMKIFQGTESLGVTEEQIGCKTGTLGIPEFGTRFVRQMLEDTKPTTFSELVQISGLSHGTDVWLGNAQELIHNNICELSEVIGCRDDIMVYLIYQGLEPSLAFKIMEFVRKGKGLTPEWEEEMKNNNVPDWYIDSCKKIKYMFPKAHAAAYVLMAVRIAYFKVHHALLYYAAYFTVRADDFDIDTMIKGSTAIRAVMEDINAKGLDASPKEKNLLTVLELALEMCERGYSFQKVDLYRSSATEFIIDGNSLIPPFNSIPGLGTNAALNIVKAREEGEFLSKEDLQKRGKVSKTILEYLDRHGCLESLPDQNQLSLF
Chain of Tumor susceptibility gene 101 protein (Homo sapiens) (Q99816 whole entry, looked up, the tested form may be a part): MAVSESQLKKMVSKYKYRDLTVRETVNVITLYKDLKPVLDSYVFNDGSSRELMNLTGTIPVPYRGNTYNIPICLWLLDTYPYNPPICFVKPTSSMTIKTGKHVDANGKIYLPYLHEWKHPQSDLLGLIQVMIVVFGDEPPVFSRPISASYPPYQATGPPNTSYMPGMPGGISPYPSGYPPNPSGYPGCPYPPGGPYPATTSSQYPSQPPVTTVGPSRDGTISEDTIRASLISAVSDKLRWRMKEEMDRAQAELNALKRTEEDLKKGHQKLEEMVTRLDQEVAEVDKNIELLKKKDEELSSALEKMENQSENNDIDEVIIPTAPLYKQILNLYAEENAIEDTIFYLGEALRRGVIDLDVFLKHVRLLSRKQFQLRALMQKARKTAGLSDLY
Chain of Methanococcus maripaludis chaperonin (MmCpn) (Q6LX38 1-543): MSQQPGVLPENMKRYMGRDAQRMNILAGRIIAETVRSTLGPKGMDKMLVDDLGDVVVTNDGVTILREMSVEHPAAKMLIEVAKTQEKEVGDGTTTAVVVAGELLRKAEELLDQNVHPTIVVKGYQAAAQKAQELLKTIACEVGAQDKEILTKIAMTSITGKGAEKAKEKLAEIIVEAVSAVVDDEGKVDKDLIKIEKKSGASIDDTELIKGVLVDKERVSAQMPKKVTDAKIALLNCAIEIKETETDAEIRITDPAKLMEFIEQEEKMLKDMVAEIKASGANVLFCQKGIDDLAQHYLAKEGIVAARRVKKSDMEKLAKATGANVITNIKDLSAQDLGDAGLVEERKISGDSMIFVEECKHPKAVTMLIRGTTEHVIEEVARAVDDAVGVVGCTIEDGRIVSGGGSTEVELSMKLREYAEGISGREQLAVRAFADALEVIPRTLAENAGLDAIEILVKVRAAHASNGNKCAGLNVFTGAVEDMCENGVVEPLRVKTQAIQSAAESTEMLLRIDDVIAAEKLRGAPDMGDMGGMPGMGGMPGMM

On to `CCCCCCCCCCCCCCC[C@H](O)[C@H](N)CO`, for which the call in test [1], in test [5], in test [6], in [7] and in test [10] was inactive. The Potency entry in test [2], in [3], in test [4], in test [8], in [9] and in [11] was “inactive” throughout. In addition, the Potency entry in test [12] and in test [13] was “inactive” throughout. Besides, in test [14], the Potency is 89.1 µM (active).
Consider `CC1CNCCN1S(=O)(=O)c1cccc2cnccc12` (stereo unspecified), for which the compound was called inactive in test [1], in [5], in test [7], in test [10] and in [15]. The Potency result in test [2], in test [3], in test [4], in [8], in test [9] and in test [11] was “inactive” in each case. The Potency result in test [12] and in [13] was “inactive” throughout.
With `COc1cccc(OC)c1OCCNCC1CSc2ccccc2O1` (stereo unspecified), the compound was called inactive in [1], in test [5], in test [7] and in [10]. In addition, the Potency result in test [2], in test [16], in [17], in test [3], in test [4] and in test [8] was “inactive” each time. Besides, the Potency result in [9], in test [11], in test [12], in test [13] and in test [14] was “inactive” in each case.
`NC1(C(=O)O)CCc2cc(C(=O)O)ccc21` (stereo unspecified): the call in test [1], in test [5], in test [6], in [7] and in [10] was inactive. For the same compound, the Potency result in test [2], in test [16], in test [17], in test [3], in test [4] and in test [8] was “inactive” in each case. Also, the Potency entry in test [9], in test [12], in test [13] and in test [14] was “inactive” in each case. In [11], the Potency was 16.8 µM (active).
Consider `C=CCN1CCc2c(cc(O)c(O)c2Br)[C@@H](c2ccccc2)C1`, for which the compound was called inactive in test [1], in [5], in test [6], in test [7] and in [15]. Moreover, the Potency result in test [2], in test [3], in [4], in [8], in test [11] and in [12] was “inactive” in each case. Also, the Potency in [9] is 1.85 µM (active); in test [14], 44.7 µM (active).
As for `O=C(O)Cc1c[nH]c2ccc(O)cc12`, the outcome in [1], in [5], in test [7], in test [10] and in test [15] was inactive. Also, the Potency result in test [2], in test [16], in [17], in [3], in [4] and in [18] was “inactive” each time. Moreover, the Potency result in test [12], in [13] and in [14] was “inactive” in each case.
In the case of `CC(N)(Cc1ccc(O)cc1)C(=O)O` (stereo unspecified), the call in test [1], in [5], in test [6], in test [10] and in test [15] was inactive. Moreover, the Potency entry in test [2], in [16], in test [17], in test [3], in [4] and in test [18] was “inactive” throughout. In addition, the Potency entry in test [8], in test [9], in test [12] and in [13] was “inactive” in each case.
Regarding `O=C1NC(=O)c2cc(Nc3ccccc3)c(Nc3ccccc3)cc21`, the outcome in test [1], in test [5], in test [7], in test [10] and in test [15] was inactive. Further, the Potency entry in test [2], in test [16], in [3], in test [4], in test [11] and in [12] was “inactive” each time. Further, in [13], the Potency is 31.6 µM (active).
Take `CC(C)(C)c1cc(/C=C(\C#N)C(N)=S)cc(C(C)(C)C)c1O`: the compound was called inactive in test [1], in test [5], in [7], in test [10] and in test [15]. Moreover, the Potency entry in [2], in test [3], in test [4], in [18] and in test [12] was “inactive” each time. Moreover, the Potency was 3.16 µM (active) in [17], 9.28 µM (active) in [8], 11.2 µM (active) in [13] and 11.2 µM (active) in test [14].

(Values after PubChem BioAssay (NCATS).)
